Measurements taken from PubChem BioAssay AID2284324 (EPA ToxCast).
Results filed as inconclusive are left out. Active and inactive are the calls of the source. The calls were made as follows: active = hit-call score of the fitted dose curve at least 0.9, where 1 is the maximum; inconclusive = response in the unintended direction; inactive = score below 0.9.

Each compound was assayed on Japanese medaka Glucocorticoid Receptor (GR), gene 101170451 (assay: ATG_jmGR_EcoTox2: Attagene TRANS-FACTORIAL EcoTox-2 HepG2 Assay for Japanese medaka Glucocorticoid Receptor (GR)).
Procedure: ATG_EcoTox2 is a cell-based, multiplexed assay created by modifying the existing Attagene TRANS-FACTORIAL system to include a panel of nuclear receptors from some or all the following species: human (Homo sapiens), african clawed frog (Xenopus laevis), rainbow trout (Oncorhynchus mykiss), japanese medaka (Oryzias latipes), and zebrafish (Danio rerio). The ECOTOX2-FACTORIAL format uses HepG2, a human liver cell line, with measurements taken at 24 hours after chemical dosing in a 24-well plate. ATG_jmGR_EcoTox2 is one of 29 assay components calculated in the ATG_EcoTox2 assay. It is designed to make measurements of mRNA induction, a form of inducible reporter, as detected with fluorescence intensity signals by Reverse transcription polymerase chain reaction (RT-PCR) and Capillary electrophoresis technology.The assay endpoint ATG_jmGR_EcoTox2 was analyzed in the positive analysis fitting direction relative to DMSO as the negative control and baseline of activity. Using a type of inducible reporter, measures of mRNA for gain-of-signal activity can be used to understand the reporter gene at the transcription factor-level as they relate to the gene for glucocorticoid receptor. Furthermore, this assay endpoint can be referred to as a primary readout, because this assay has produced multiple assay endpoints where this one serves a reporter gene function. To generalize the intended target to other relatable targets, this assay endpoint is annotated to the nuclear receptor intended target family, where the subfamily is steroidal.
Human liver HepG2 cells are transiently transfected with multiple reporter transcription units (MRTUs) in 6-well plates using FuGene 6 reagent (Roche; 3 ml FuGene/1 mg DNA). The MRTU constructs are regulated by a cis-regulating element (promoter). Each RTU expresses a GAL4-UAS that regulates the transcription of a nearby target reporter gene sequence. A major difference between the CIS and TRANS system is that in CIS activities of endogenous TFs are measured, whereas the TRANS assay evaluates changes in activities of exogenous, chimeric NR-Gal4 proteins. […] At the end of 24 hour incubation, total RNA was isolated using TriZol reagent (Invitrogen). The isolated RNA is then reverse-transcribed using oligo(dT) primer and Mo-MLV reverse transcriptase (Invitrogen) with DNAse I (Ambion) treatment for 30 min. The one-tenth of the produced cDNA was amplified by PCR using Taq DNA polymerase (Invitrogen) and two reporter sequence-specific primers. The PCR products were fluorescently labeled by primer extension with 6-arboxyfluorescein (6-FAM) 5'-labeled reporter sequence-specific primer (2 min at 95 C, 20 s at 68 C and 10 min at 72 C) and these products were digested with 5U of HpaI (New England Biolabs) for 2h at 37 C. The fragments were purified using Qiaquick PCR columns (Qiagen), analyzed on an ABI 3130xL genetic analyzer (Applied Biosystems) with peak positions identified by using a set of X-rhodamine (ROX)-labeled MapMarker1000 molecular weight standards (BioVentures). The raw capillary electrophoresis data was processed using Attagraph software (Attagene).

SMILES	outcome	AC50
CC(C)(Oc1ccc(CCNC(=O)c2ccc(Cl)cc2)cc1)C(=O)O	inactive	
Cc1ccc(C)c(OCCCC(C)(C)C(=O)O)c1	inactive	
CC(C)(Oc1ccc(C2CC2(Cl)Cl)cc1)C(=O)O (stereo not drawn)	inactive	
Cc1cccc(Nc2cc(Cl)nc(SCC(=O)O)n2)c1C	inactive	
C[C@@H]1C[C@H]2[C@@H]3CCC4=CC(=O)C=C[C@]4(C)[C@@]3(F)[C@@H](O)C[C@]2(C)[C@@]1(O)C(=O)COP(=O)(O)O		14.8 nM (active)
CC(C)(Oc1ccc(Cl)cc1)C(=O)O	inactive	
CC(C)OC(=O)C(C)(C)Oc1ccc(C(=O)c2ccc(Cl)cc2)cc1	inactive	
C[C@]12C=CC(=O)C=C1CC[C@@H]1[C@@H]2C(=O)C[C@@]2(C)[C@H]1CC[C@]2(O)C(=O)CO	inactive	
